# Assay results from ChEMBL document CHEMBL1961873, “Compounds: GSK PKIS; Assays: Nanosyn kinase panel” (2012).
# Assays:
# [1] = target: T1, Ephrin type-B receptor 2 (Homo sapiens) (UniProt P29323); details: at 1 µM
# T1 sequence (whole entry): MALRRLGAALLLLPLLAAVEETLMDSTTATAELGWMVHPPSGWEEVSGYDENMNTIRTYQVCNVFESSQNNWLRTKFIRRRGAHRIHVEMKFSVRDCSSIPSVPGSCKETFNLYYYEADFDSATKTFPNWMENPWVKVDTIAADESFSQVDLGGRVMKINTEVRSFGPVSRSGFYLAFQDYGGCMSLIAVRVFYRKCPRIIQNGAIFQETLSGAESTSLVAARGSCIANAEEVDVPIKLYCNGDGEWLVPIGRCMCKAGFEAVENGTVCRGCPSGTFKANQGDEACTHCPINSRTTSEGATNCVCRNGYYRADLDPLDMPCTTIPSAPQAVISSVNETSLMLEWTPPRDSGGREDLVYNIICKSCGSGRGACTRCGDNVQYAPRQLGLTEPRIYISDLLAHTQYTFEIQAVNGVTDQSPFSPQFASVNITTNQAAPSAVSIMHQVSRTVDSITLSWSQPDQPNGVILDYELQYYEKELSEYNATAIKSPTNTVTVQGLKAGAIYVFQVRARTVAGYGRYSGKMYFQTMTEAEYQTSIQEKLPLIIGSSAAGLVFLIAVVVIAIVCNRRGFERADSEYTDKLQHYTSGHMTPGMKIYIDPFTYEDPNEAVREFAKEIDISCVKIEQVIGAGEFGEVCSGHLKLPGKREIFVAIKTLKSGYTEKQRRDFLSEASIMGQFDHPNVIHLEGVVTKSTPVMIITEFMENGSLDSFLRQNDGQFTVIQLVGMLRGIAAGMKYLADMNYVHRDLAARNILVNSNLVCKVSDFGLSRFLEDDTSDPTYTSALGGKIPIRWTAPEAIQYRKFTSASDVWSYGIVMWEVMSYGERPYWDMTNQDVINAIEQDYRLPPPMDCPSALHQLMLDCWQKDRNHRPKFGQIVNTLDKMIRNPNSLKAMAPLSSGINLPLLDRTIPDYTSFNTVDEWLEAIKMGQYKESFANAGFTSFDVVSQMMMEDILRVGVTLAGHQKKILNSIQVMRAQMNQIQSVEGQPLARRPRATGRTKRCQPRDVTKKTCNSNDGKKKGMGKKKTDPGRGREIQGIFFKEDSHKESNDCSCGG
# [2] = target: T2, Ephrin type-B receptor 3 (Homo sapiens) (UniProt P54753); details: at 0.1 µM
# T2 sequence (whole entry): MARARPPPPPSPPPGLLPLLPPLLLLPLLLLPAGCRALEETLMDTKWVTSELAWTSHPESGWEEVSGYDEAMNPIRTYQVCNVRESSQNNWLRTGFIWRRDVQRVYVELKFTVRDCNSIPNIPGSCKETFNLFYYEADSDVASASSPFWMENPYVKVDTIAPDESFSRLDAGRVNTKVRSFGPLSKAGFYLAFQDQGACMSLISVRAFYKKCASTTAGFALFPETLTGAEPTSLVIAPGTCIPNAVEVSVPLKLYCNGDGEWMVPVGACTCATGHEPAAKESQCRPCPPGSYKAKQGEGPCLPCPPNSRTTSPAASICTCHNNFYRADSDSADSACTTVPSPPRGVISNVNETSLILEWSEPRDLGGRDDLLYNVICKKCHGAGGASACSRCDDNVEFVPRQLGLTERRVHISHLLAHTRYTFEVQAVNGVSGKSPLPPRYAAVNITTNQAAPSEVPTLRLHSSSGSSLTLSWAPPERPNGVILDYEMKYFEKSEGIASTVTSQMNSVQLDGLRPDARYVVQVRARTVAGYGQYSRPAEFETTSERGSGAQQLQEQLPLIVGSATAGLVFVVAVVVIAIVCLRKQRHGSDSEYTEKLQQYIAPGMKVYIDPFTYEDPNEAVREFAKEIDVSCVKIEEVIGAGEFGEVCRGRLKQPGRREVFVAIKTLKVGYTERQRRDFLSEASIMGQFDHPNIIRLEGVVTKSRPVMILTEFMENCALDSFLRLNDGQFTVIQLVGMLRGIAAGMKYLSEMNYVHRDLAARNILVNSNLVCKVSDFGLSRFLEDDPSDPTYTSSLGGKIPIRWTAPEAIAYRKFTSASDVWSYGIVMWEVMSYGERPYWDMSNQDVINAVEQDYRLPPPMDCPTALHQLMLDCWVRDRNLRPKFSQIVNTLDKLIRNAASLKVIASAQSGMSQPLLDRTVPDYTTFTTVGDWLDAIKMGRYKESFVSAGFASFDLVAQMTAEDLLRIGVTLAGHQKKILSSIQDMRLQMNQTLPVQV
# [3] = target: T2, Ephrin type-B receptor 3 (Homo sapiens); details: at 1 µM
# [4] = target: T3, Ephrin type-B receptor 4 (Homo sapiens) (UniProt P54760); details: at 0.1 µM
# T3 sequence (whole entry): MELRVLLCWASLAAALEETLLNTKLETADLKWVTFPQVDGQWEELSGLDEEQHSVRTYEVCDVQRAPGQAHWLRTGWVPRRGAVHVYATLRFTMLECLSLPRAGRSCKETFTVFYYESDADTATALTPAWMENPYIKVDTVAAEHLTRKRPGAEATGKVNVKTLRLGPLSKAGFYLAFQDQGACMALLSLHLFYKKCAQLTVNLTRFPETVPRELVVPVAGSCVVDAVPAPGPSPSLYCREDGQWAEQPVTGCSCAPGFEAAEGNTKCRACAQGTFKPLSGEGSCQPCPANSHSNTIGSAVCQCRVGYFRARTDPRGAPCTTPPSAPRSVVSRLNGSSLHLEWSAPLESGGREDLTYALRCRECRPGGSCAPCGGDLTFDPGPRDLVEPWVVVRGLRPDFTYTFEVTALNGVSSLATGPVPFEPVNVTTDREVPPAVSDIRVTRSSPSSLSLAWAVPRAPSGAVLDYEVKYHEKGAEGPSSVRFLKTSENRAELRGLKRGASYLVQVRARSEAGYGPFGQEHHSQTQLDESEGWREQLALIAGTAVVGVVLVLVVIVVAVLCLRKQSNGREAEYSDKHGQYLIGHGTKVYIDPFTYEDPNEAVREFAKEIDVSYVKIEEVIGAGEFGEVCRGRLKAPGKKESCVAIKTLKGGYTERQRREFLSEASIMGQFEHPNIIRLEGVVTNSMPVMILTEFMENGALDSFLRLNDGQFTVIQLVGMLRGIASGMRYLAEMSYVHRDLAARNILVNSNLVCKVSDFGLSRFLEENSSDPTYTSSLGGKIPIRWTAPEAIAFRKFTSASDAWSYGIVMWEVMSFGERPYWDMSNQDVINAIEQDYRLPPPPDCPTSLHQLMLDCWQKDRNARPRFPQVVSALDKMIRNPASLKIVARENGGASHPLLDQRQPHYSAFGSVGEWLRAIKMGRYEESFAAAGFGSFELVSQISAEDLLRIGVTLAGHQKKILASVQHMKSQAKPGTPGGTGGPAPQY
# [5] = target: T3, Ephrin type-B receptor 4 (Homo sapiens); details: at 1 µM
# [6] = target: Receptor tyrosine-protein kinase erbB-2 (Homo sapiens) (UniProt P04626); details: at 0.1 µM
# Chain of Receptor tyrosine-protein kinase erbB-2 (Homo sapiens) (P04626 whole entry): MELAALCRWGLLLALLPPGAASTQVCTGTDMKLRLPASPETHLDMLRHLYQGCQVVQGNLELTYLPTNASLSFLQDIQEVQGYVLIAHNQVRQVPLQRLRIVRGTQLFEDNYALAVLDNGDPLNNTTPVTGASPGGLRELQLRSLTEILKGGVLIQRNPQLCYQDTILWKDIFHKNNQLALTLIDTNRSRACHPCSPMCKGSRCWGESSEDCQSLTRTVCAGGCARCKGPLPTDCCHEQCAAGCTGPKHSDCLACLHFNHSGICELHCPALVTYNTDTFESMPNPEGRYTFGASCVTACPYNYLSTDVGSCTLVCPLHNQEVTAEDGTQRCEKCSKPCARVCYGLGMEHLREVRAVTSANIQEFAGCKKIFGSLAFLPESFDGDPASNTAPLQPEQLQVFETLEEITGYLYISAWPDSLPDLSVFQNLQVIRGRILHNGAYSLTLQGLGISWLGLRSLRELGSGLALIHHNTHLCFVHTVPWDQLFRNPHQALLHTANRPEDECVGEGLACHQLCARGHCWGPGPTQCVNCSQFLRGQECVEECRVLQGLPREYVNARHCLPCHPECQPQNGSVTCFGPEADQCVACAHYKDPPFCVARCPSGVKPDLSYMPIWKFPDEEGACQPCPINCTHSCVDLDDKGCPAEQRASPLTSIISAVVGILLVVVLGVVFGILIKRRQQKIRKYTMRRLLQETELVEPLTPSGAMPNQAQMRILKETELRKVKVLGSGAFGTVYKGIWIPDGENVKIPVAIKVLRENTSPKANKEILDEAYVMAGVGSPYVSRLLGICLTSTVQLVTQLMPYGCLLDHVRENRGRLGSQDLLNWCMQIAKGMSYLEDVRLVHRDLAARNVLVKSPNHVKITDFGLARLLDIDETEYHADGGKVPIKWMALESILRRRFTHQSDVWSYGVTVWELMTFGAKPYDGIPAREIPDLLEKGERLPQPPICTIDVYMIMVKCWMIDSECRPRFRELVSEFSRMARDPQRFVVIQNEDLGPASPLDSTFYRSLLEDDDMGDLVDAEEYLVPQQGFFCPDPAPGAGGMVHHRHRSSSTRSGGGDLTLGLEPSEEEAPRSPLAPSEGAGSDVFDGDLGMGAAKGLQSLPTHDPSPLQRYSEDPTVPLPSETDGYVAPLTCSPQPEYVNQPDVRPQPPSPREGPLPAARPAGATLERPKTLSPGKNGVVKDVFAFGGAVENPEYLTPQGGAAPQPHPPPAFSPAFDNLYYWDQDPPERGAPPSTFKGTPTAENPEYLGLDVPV
# [7] = target: Receptor tyrosine-protein kinase erbB-2 (Homo sapiens) (UniProt P04626); details: at 1 µM
# [8] = target: Receptor tyrosine-protein kinase erbB-4 (Homo sapiens) (UniProt Q15303); details: at 0.1 µM
# [9] = target: Receptor tyrosine-protein kinase erbB-4 (Homo sapiens) (UniProt Q15303); details: at 1 µM
# [10] = target: Tyrosine-protein kinase Fer (Homo sapiens) (UniProt P16591); details: at 0.1 µM
# Chain of Tyrosine-protein kinase Fer (Homo sapiens) (P16591 whole entry, looked up): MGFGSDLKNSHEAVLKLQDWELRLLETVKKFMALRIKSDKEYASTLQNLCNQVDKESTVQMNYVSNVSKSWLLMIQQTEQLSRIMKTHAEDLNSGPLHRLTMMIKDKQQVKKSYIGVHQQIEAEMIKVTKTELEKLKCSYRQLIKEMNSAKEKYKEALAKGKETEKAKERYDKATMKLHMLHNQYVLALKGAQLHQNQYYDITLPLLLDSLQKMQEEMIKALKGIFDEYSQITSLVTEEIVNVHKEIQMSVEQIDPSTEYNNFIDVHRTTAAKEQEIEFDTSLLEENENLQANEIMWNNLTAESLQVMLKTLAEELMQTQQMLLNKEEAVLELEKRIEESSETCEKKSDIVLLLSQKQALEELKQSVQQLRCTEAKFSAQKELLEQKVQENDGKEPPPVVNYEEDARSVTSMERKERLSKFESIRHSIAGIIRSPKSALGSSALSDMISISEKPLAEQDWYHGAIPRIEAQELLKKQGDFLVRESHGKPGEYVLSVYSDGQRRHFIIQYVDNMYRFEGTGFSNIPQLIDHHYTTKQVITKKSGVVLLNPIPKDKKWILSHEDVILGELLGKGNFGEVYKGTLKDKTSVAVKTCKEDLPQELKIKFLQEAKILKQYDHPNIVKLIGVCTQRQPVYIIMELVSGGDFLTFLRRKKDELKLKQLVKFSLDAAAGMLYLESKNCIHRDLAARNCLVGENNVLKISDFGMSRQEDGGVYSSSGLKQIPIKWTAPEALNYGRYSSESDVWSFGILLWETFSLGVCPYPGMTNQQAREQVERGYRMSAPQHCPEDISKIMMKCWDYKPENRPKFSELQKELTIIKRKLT
# [11] = target: Tyrosine-protein kinase Fer (Homo sapiens) (UniProt P16591); details: at 1 µM
# [12] = target: Tyrosine-protein kinase Fes/Fps (Homo sapiens) (UniProt P07332); details: at 0.1 µM
# Chain of Tyrosine-protein kinase Fes/Fps (Homo sapiens) (P07332 whole entry): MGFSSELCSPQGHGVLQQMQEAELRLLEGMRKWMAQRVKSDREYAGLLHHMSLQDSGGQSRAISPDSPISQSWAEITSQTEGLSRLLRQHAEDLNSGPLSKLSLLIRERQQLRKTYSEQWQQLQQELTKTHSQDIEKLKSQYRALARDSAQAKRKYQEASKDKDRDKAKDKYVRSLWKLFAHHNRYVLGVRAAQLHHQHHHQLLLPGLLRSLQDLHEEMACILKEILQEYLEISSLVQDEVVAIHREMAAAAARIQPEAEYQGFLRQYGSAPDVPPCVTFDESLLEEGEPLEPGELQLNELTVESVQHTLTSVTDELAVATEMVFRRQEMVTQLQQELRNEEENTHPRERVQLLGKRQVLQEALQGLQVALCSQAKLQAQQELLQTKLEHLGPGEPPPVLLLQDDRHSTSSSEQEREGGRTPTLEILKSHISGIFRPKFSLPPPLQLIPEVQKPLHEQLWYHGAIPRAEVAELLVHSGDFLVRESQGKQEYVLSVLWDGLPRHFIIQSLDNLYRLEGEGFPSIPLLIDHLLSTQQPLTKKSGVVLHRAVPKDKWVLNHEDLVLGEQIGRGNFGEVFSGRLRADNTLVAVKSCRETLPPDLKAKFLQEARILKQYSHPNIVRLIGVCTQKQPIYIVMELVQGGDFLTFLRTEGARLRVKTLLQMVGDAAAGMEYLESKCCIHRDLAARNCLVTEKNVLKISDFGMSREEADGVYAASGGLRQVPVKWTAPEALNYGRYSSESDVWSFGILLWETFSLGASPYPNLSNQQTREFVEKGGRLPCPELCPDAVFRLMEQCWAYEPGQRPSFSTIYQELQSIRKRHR
# [13] = target: Tyrosine-protein kinase Fes/Fps (Homo sapiens) (UniProt P07332); details: at 1 µM
# [14] = target: Fibroblast growth factor receptor 1 (Homo sapiens) (UniProt P11362); details: at 0.1 µM
# Chain of Fibroblast growth factor receptor 1 (Homo sapiens) (P11362 22-822 limits assumed): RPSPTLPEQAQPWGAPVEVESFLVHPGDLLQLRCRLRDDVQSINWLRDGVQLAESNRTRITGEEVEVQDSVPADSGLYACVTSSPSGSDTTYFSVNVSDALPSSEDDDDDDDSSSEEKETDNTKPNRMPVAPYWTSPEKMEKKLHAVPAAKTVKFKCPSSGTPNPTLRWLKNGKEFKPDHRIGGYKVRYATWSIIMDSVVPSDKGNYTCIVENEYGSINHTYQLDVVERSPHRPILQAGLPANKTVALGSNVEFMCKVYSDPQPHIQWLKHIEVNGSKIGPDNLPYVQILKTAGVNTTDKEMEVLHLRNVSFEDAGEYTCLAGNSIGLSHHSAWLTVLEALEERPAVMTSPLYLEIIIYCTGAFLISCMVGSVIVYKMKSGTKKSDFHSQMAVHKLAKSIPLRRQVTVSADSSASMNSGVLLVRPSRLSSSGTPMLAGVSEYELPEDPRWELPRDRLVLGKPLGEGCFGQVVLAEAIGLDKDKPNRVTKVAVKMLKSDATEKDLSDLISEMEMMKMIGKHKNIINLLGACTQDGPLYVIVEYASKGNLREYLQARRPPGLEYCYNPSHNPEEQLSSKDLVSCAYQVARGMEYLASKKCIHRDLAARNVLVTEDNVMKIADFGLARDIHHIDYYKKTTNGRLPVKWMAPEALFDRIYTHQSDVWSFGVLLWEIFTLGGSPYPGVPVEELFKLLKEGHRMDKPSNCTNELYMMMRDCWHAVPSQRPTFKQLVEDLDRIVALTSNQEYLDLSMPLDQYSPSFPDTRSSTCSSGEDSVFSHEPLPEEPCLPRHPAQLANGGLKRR
# [15] = target: Fibroblast growth factor receptor 1 (Homo sapiens) (UniProt P11362); details: at 1 µM
# [16] = target: Fibroblast growth factor receptor 2 (Homo sapiens) (UniProt P21802); details: at 0.1 µM
# Chain of Fibroblast growth factor receptor 2 (Homo sapiens) (P21802 22-821 limits assumed): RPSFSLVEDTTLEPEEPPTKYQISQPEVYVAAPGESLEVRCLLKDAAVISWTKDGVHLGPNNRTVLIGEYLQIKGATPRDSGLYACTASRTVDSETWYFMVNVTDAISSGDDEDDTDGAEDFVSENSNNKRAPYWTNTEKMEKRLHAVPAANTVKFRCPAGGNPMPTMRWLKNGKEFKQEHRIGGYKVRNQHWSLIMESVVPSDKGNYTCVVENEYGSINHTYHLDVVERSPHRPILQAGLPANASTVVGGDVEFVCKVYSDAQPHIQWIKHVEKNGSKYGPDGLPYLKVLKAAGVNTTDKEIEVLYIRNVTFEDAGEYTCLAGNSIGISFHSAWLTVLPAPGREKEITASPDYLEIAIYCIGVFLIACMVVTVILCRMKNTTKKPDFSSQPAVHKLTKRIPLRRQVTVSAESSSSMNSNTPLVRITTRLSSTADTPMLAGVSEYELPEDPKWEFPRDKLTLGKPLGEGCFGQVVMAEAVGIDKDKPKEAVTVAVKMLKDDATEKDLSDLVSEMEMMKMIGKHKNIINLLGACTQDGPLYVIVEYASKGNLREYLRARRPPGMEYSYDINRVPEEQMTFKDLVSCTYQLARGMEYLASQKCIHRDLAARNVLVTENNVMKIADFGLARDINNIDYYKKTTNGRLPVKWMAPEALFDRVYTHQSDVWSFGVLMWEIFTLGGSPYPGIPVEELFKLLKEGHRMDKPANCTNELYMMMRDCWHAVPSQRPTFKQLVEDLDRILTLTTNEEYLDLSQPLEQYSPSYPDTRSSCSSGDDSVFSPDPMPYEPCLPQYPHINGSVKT
# [17] = target: Fibroblast growth factor receptor 2 (Homo sapiens) (UniProt P21802); details: at 1 µM
# [18] = target: Fibroblast growth factor receptor 3 (Homo sapiens) (UniProt P22607); details: at 0.1 µM
# [19] = target: Fibroblast growth factor receptor 3 (Homo sapiens) (UniProt P22607); details: at 1 µM
# [20] = target: Fibroblast growth factor receptor 4 (Homo sapiens) (UniProt P22455); details: at 0.1 µM;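 further: values are mean percent inhibition of FGFR4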
SMILES,inhibition [1] [%],inhibition [2] [%],inhibition [3] [%],inhibition [4] [%],inhibition [5] [%],inhibition [6] [%],inhibition [7] [%],inhibition [8] [%],inhibition [9] [%],inhibition [10] [%],inhibition [11] [%],inhibition [12] [%],inhibition [13] [%],inhibition [14] [%],inhibition [15] [%],inhibition [16] [%],inhibition [17] [%],inhibition [18] [%],inhibition [19] [%],inhibition [20] [%]
COc1ccc2ncn(-c3cc(O[C@H](C)c4ccccc4Cl)c(C(N)=O)s3)c2c1,12,0.01,0.43,-2.13,-1.28,2.78,2.8,1.62,4.43,2.82,3.7,2.74,1.59,-0.72,4.65,-0.16,5.18,1.57,4.59,-1.86
CCS(=O)(=O)c1ccc(OC)c(Nc2ncc(-c3ccccc3Cl)o2)c1,8.86,4.07,3.23,1.77,1.22,-1.67,1.42,4.14,4.95,-0.76,2.34,0.35,0.33,2.09,7.29,6.83,33,6.65,32.4,3.96
NCc1ccc(-n2c(-c3nonc3N)nc3cnccc32)cc1,8.48,7.61,3.86,2.23,1.42,2.39,2.56,16.3,18,3.01,5.77,12.8,13,4.07,6.76,6.5,9.9,9.59,6.14,-4.29
CS(=O)(=O)CCNCc1cc(-c2cc3c(Nc4ccc(OCc5cccc(F)c5)c(Cl)c4)ncnc3s2)cs1,7.92,0.62,4.6,-0.19,2.96,3.61,60.2,22.7,76.7,2.65,7.65,4.73,5.27,5.5,3.17,7.79,8.79,6,6.34,5.68
COc1cc2ncn(-c3cc(OCCc4ccccc4)c(C(N)=O)s3)c2cc1OC,6.52,2.67,2.11,2.03,2.56,2.58,2.47,13.8,13.1,4.91,1.49,1.6,1.71,14.8,2.62,1.97,3.63,2.83,2.85,-0.14
COc1cc(C)c(N(C)C(=O)CN(C)C)cc1Nc1nc(Nc2cccc(F)c2C(N)=O)c2cc[nH]c2n1,4.5,-1.17,-3.39,-2.25,-3.91,-0.03,-3.53,4.41,4.97,9.81,23,5.04,10.7,0.07,-3.58,-2.28,-2.01,-0.36,-2.8,-3.66
CN(C)CCOc1ccc(-c2cc(-c3ccc4c(c3)CCC4=NO)c(-c3ccncc3)o2)cc1,6.81,-0.49,5.63,0.06,1.37,3.66,5.12,1.69,13,-1.17,-0.96,0.22,-1.71,-4.37,-0.28,-2.17,-0.7,-1.69,-0.19,1.99
